{"source": "the supplement of paper PMC4022240", "assay_in_all_cases": "peptide microarray binding signal (635 nm), min-max normalized on array (fraction of array maximum); higher = stronger binding", "key": {"[1]": {"molecular_target": "T1, HaloTag-ATRX ADD domain (163-292)", "T1 chain": "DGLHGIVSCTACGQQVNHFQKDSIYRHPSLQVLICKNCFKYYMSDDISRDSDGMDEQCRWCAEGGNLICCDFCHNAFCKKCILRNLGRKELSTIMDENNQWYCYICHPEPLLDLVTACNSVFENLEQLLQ", "in_short": "(§1)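 An Axon GenePix 4000B scanned the arrays at 635 nm for signal and at 532 nm to catch misprints. Those arrays held histone 13-mer peptide–cellulose conjugates printed in triplicate on nitrocellulose with a Cy3 tracer, blocked overnight at 4°C and probed for 1 h at 4°C with biotin-labelled HaloTag reader fusions (10 nM to 1 μM) plus streptavidin-Alexa Fluor 647 or with rabbit histone antibodies (1:10,000 to 1:2,000) plus anti-rabbit Alexa 647. Each binding signal is a triplicate-spot mean intensity, scaled min-max within its library.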"}, "[2]": {"molecular_target": "HaloTag-ING2 PHD (mouse Ing2 200-280)", "in_short": "as §1"}, "[3]": {"molecular_target": "anti-H3K4me3 antibody ab8580", "in_short": "as §1"}, "[4]": {"molecular_target": "anti-H3K9me3 antibody ab8898", "in_short": "as §1"}, "[5]": {"conditions": "peptide region: Unmod H2A variant, binder concentration: 50 nM"}, "[6]": {"conditions": "peptide region: Unmod H2A variant, binder concentration: 500 nM"}, "[7]": {"conditions": "peptide region: Unmod H2A variant, binder concentration: 10 nM"}, "[8]": {"conditions": "peptide region: Unmod H2A variant, binder concentration: 100 nM"}, "[9]": {"conditions": "peptide region: Unmod H2A variant, binder concentration: 1:2,000 dilution"}, "[10]": {"conditions": "peptide region: Unmod H2A variant, binder concentration: 1:10,000 dilution"}, "[11]": {"conditions": "peptide region: Unmod H1 variant, binder concentration: 50 nM"}, "[12]": {"conditions": "peptide region: Unmod H1 variant, binder concentration: 500 nM"}, "[13]": {"conditions": "peptide region: Unmod H1 variant, binder concentration: 10 nM"}, "[14]": {"conditions": "peptide region: Unmod H1 variant, binder concentration: 100 nM"}, "[15]": {"conditions": "peptide region: Unmod H1 variant, binder concentration: 1:2,000 dilution"}, "[16]": {"conditions": "peptide region: Unmod H1 variant, binder concentration: 1:10,000 dilution"}}, "note": "± gives the standard deviation."}
{"binder": "RAKSKSRSSRAGL", "note": "[Unmod H2A variant R A K S K S R S S R A G L]", "values": [{"measurement": "peptide microarray binding signal", "setting": "[1]; [5]", "value": "0.0102 ± 0.0014"}, {"measurement": "peptide microarray binding signal", "setting": "[1]; [6]", "value": "0.00576 ± 0.0015"}, {"measurement": "peptide microarray binding signal", "setting": "[2]; [7]", "value": "0.00645 ± 0.0004"}, {"measurement": "peptide microarray binding signal", "setting": "[2]; [8]", "value": "0.0116 ± 0.0028"}, {"measurement": "peptide microarray binding signal", "setting": "[3]; [9]", "value": "0.000472 ± 4.5e-05"}, {"measurement": "peptide microarray binding signal", "setting": "[3]; [10]", "value": "0.00165 ± 3.2e-05"}, {"measurement": "peptide microarray binding signal", "setting": "[4]; [9]", "value": "0.0005588 ± 5.2e-06"}, {"measurement": "peptide microarray binding signal", "setting": "[4]; [10]", "value": "0.00127 ± 2.5e-05"}]}
{"binder": "RSSRAGLQFPVGR", "note": "[Unmod H2A variant R S S R A G L Q F P V G R]", "values": [{"measurement": "peptide microarray binding signal", "setting": "[1]; [5]", "value": "0.0275 ± 0.0053"}, {"measurement": "peptide microarray binding signal", "setting": "[1]; [6]", "value": "0.0768 ± 0.0024"}, {"measurement": "peptide microarray binding signal", "setting": "[2]; [7]", "value": "0.0177 ± 0.0021"}, {"measurement": "peptide microarray binding signal", "setting": "[2]; [8]", "value": "0.0277 ± 0.0034"}, {"measurement": "peptide microarray binding signal", "setting": "[3]; [9]", "value": "0.00311 ± 0.00055"}, {"measurement": "peptide microarray binding signal", "setting": "[3]; [10]", "value": "0.00148 ± 3.8e-05"}, {"measurement": "peptide microarray binding signal", "setting": "[4]; [9]", "value": "0.0008004 ± 6.8e-06"}, {"measurement": "peptide microarray binding signal", "setting": "[4]; [10]", "value": "0.0011 ± 2.2e-05"}]}
{"binder": "AGLQFPVGRVHRL", "note": "[Unmod H2A variant A G L Q F P V G R V H R L]", "values": [{"measurement": "peptide microarray binding signal", "setting": "[1]; [5]", "value": "0.0745 ± 0.019"}, {"measurement": "peptide microarray binding signal", "setting": "[1]; [6]", "value": "0.0998 ± 0.058"}, {"measurement": "peptide microarray binding signal", "setting": "[2]; [7]", "value": "0.0252 ± 0.0093"}, {"measurement": "peptide microarray binding signal", "setting": "[2]; [8]", "value": "0.0507 ± 0.015"}, {"measurement": "peptide microarray binding signal", "setting": "[3]; [9]", "value": "0.00176 ± 0.00047"}, {"measurement": "peptide microarray binding signal", "setting": "[3]; [10]", "value": "0.00793 ± 0.00092"}, {"measurement": "peptide microarray binding signal", "setting": "[4]; [9]", "value": "0.00307 ± 0.00038"}, {"measurement": "peptide microarray binding signal", "setting": "[4]; [10]", "value": "0.00542 ± 0.00044"}]}
{"binder": "PKKAKAAKPKKAP", "note": "[Unmod H1 variant P K K A K A A K P K K A P]", "values": [{"measurement": "peptide microarray binding signal", "setting": "[1]; [11]", "value": "0.009 ± 0.00089"}, {"measurement": "peptide microarray binding signal", "setting": "[1]; [12]", "value": "0.01 ± 0.00062"}, {"measurement": "peptide microarray binding signal", "setting": "[2]; [13]", "value": "0.00424 ± 0.00016"}, {"measurement": "peptide microarray binding signal", "setting": "[2]; [14]", "value": "0.00751 ± 0.00063"}, {"measurement": "peptide microarray binding signal", "setting": "[3]; [15]", "value": "0.0006985 ± 6.5e-06"}, {"measurement": "peptide microarray binding signal", "setting": "[3]; [16]", "value": "0.00171 ± 3.3e-05"}, {"measurement": "peptide microarray binding signal", "setting": "[4]; [15]", "value": "0.000589 ± 9.4e-06"}, {"measurement": "peptide microarray binding signal", "setting": "[4]; [16]", "value": "0.00773 ± 0.0051"}]}
{"binder": "KAAKPKKAAAKKK", "note": "[Unmod H1 variant K A A K P K K A A A K K K]", "values": [{"measurement": "peptide microarray binding signal", "setting": "[1]; [11]", "value": "0.00972 ± 0.0014"}, {"measurement": "peptide microarray binding signal", "setting": "[1]; [12]", "value": "0.00767 ± 0.00046"}, {"measurement": "peptide microarray binding signal", "setting": "[2]; [13]", "value": "0.0034 ± 6.6e-05"}, {"measurement": "peptide microarray binding signal", "setting": "[2]; [14]", "value": "0.00673 ± 0.00083"}, {"measurement": "peptide microarray binding signal", "setting": "[3]; [15]", "value": "0.0007173 ± 6.6e-06"}, {"measurement": "peptide microarray binding signal", "setting": "[3]; [16]", "value": 0.00143}, {"measurement": "peptide microarray binding signal", "setting": "[4]; [15]", "value": "0.000619 ± 2.4e-05"}, {"measurement": "peptide microarray binding signal", "setting": "[4]; [16]", "value": "0.00156 ± 6.6e-05"}]}
{"binder": "RAKAKTRSSRAGL", "note": "[Unmod H2A variant R A K A K T R S S R A G L]", "values": [{"measurement": "peptide microarray binding signal", "setting": "[1]; [5]", "value": "0.0117 ± 0.00045"}, {"measurement": "peptide microarray binding signal", "setting": "[1]; [6]", "value": "0.0611 ± 0.039"}, {"measurement": "peptide microarray binding signal", "setting": "[2]; [7]", "value": "0.00531 ± 0.00038"}, {"measurement": "peptide microarray binding signal", "setting": "[2]; [8]", "value": "0.0242 ± 0.0082"}, {"measurement": "peptide microarray binding signal", "setting": "[3]; [9]", "value": "0.00328 ± 0.00034"}, {"measurement": "peptide microarray binding signal", "setting": "[3]; [10]", "value": "0.00165 ± 3.2e-05"}, {"measurement": "peptide microarray binding signal", "setting": "[4]; [9]", "value": "0.000966 ± 0.00011"}, {"measurement": "peptide microarray binding signal", "setting": "[4]; [10]", "value": "0.0011 ± 1.1e-05"}]}
{"binder": "KGNYAERVGAGAP", "note": "[Unmod H2A variant K G N Y A E R V G A G A P]", "values": [{"measurement": "peptide microarray binding signal", "setting": "[1]; [5]", "value": "0.0103 ± 0.00041"}, {"measurement": "peptide microarray binding signal", "setting": "[1]; [6]", "value": "0.0165 ± 0.00062"}, {"measurement": "peptide microarray binding signal", "setting": "[2]; [7]", "value": "0.0105 ± 0.0025"}, {"measurement": "peptide microarray binding signal", "setting": "[2]; [8]", "value": "0.034 ± 0.0024"}, {"measurement": "peptide microarray binding signal", "setting": "[3]; [9]", "value": "0.00546 ± 0.001"}, {"measurement": "peptide microarray binding signal", "setting": "[3]; [10]", "value": "0.00171 ± 6.5e-05"}, {"measurement": "peptide microarray binding signal", "setting": "[4]; [9]", "value": "0.00116 ± 9.3e-05"}, {"measurement": "peptide microarray binding signal", "setting": "[4]; [10]", "value": "0.00075 ± 2.1e-05"}]}
{"binder": "QGGKARAKAKTRS", "note": "[Unmod H2A variant Q G G K A R A K A K T R S]", "values": [{"measurement": "peptide microarray binding signal", "setting": "[1]; [5]", "value": "0.00784 ± 0.00021"}, {"measurement": "peptide microarray binding signal", "setting": "[1]; [6]", "value": "0.0153 ± 0.0011"}, {"measurement": "peptide microarray binding signal", "setting": "[2]; [7]", "value": "0.00298 ± 0.00012"}, {"measurement": "peptide microarray binding signal", "setting": "[2]; [8]", "value": "0.00496 ± 0.00036"}, {"measurement": "peptide microarray binding signal", "setting": "[3]; [9]", "value": "0.00125 ± 0.00024"}, {"measurement": "peptide microarray binding signal", "setting": "[3]; [10]", "value": "0.000685 ± 7.2e-06"}, {"measurement": "peptide microarray binding signal", "setting": "[4]; [9]", "value": "0.000408 ± 1.4e-05"}, {"measurement": "peptide microarray binding signal", "setting": "[4]; [10]", "value": "0.000404 ± 4.4e-06"}]}
{"binder": "KGNYAERIGAGAP", "note": "[Unmod H2A variant K G N Y A E R I G A G A P]", "values": [{"measurement": "peptide microarray binding signal", "setting": "[1]; [5]", "value": "0.0345 ± 0.0048"}, {"measurement": "peptide microarray binding signal", "setting": "[1]; [6]", "value": "0.0994 ± 0.0054"}, {"measurement": "peptide microarray binding signal", "setting": "[2]; [7]", "value": "0.0206 ± 0.00047"}, {"measurement": "peptide microarray binding signal", "setting": "[2]; [8]", "value": "0.0279 ± 0.0038"}, {"measurement": "peptide microarray binding signal", "setting": "[3]; [9]", "value": "0.00668 ± 0.0046"}, {"measurement": "peptide microarray binding signal", "setting": "[3]; [10]", "value": "0.00953 ± 0.0009"}, {"measurement": "peptide microarray binding signal", "setting": "[4]; [9]", "value": "0.005421 ± 1.8e-05"}, {"measurement": "peptide microarray binding signal", "setting": "[4]; [10]", "value": "0.00611 ± 0.0016"}]}
{"binder": "SGRGKQGGKARAK", "note": "[Unmod H2A variant S G R G K Q G G K A R A K]", "values": [{"measurement": "peptide microarray binding signal", "setting": "[1]; [5]", "value": "0.0203 ± 0.0024"}, {"measurement": "peptide microarray binding signal", "setting": "[1]; [6]", "value": "0.0194 ± 0.0069"}, {"measurement": "peptide microarray binding signal", "setting": "[2]; [7]", "value": "0.0104 ± 0.00068"}, {"measurement": "peptide microarray binding signal", "setting": "[2]; [8]", "value": "0.0167 ± 0.00073"}, {"measurement": "peptide microarray binding signal", "setting": "[3]; [9]", "value": "0.000151 ± 1.7e-06"}, {"measurement": "peptide microarray binding signal", "setting": "[3]; [10]", "value": "0.00337 ± 0.0001"}, {"measurement": "peptide microarray binding signal", "setting": "[4]; [9]", "value": "0.00112 ± 1.7e-05"}, {"measurement": "peptide microarray binding signal", "setting": "[4]; [10]", "value": 0.00133}]}
